# Screens (PubChem BioAssay)
# The list is not random: actives were taken first. Their share in the collection is about 1.6%.
# KCNQ2 inh: rat KCNQ2 potassium channel inhibitors, primary screen, cell-based, CHO-K1, FluxOR thallium flux, B-score. 20 min; hits give low values. 1.1% of 310,000 active. B-score at 10 µM. Potassium voltage-gated channel subfamily KQT member 2 (Rattus norvegicus), O88943. AID 2156, 2009;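 active = fluorescence ratio B-score at most minus 3 library SDs, with starting brightness B-score within 2 library SDs, cut at about -5.5 in these data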
# KCNQ2 enhance: potentiators of rat KCNQ2 potassium channel; Potassium voltage-gated channel subfamily KQT member 2 (Rattus norvegicus), O88943; CHO-K1 KCNQ2, FluxOR thallium flux fluorescence; hits give high values; B-score at 10 µM; 0.54% of 310,000 active; AID 2239, 2010;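 active = fluorescence ratio B-score at least 3 SD of library B-scores, with initial fluorescence B-score within 3 of them, cut at about 5.3 in these data; same plate scores as AID 2156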;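 also: B-score of peak minus minimum over baseline fluorescence ratio after K+ and Tl+ stimulus; positive B-score means potentiation of KCNQ2 with more thallium influx and brighter signal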
# Kir21 conf inh: mouse Kir2.1 channel blockers, retest, confirmation, cell-based, FluxOR thallium flux, duplicate; shares compounds with KCNQ2 enhance; Tl flux remaining, % of negative control (hits give low values), % at 10 µM; 41% of 2,300 active; Kir2.1-expressing cells, FluxOR thallium flux fluorescence; hits give low values;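 active = Primary-screen hit whose thallium flux fell at least 3 control SD below untreated wells in both duplicates, with normal baseline fluorescence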
# HEK293 ctr: alters thallium flux in parental HEK293 cells, Kir2.1 counter-screen | AID 2105 | shares compounds with KCNQ2 enhance | FluxOR signal as % of negative control (100 = no effect), % at 10 µM | 19% of 2,300 active | FluxOR thallium flux fluorescence; 0% = unstimulated blank wells;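 active = dye signal at least 3 control SD above or below untreated wells in both duplicates, raw fluorescence within 3, either direction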;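 also: percent is based on the flux ratio of peak minus minimum fluorescence over baseline F0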
# CHO-K1 ctr: nonspecific thallium flux increase in parental CHO-K1, confirmation, counter-screen for KCNQ2 potentiator project, cell-based, FluxOR thallium flux, duplicate; shares compounds with KCNQ2 enhance; parental CHO-K1 cells, FluxOR thallium flux fluorescence; zero = vehicle mean+3SD, 100% = vehicle-minus-blank window; activity increase over 3SD of controls, % at 10 µM; 43% of 1,200 active;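 active = signal rise of at least 3 SD above the untreated control mean, in both duplicate wells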;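 also: counter screen of KCNQ2 potentiator hits so any rise reflects channel-independent effects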
# KCNQ1 sel pot: human KCNQ1 channel potentiation off-target, confirmation, selectivity assay for KCNQ2 potentiator project, cell-based, CHO, FluxOR thallium flux | shares compounds with KCNQ2 enhance | CHO KCNQ1 stable, FluxOR thallium flux fluorescence; beyond 3SD, as % of vehicle-control signal | activation over 3SD threshold, % at 10 µM | 28% of 1,200 active;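 active = fluorescence ratio rise of at least 3 SD of vehicle wells above their mean, in both replicate wells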
# Target sequence (P51787 whole entry, looked up): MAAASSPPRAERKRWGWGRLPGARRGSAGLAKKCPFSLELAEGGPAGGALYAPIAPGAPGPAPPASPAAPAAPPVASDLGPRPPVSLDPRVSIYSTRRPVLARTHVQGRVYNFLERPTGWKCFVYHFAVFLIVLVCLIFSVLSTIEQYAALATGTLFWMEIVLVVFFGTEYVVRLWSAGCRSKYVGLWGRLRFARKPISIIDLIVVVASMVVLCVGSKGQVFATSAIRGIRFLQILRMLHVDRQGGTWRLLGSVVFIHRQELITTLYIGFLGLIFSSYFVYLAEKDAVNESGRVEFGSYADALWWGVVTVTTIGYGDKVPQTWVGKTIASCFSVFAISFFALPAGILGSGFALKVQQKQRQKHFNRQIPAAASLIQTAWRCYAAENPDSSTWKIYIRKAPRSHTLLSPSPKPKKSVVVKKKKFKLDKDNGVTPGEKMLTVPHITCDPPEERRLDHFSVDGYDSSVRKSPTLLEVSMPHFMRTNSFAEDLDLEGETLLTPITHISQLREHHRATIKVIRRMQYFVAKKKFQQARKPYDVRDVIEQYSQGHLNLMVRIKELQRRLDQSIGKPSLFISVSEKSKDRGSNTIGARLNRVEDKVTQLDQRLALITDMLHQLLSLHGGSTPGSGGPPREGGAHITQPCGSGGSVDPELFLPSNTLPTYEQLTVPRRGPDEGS
# KCNQ2 pot conf: rat KCNQ2 channel potentiators, confirmation, cell-based, CHO, FluxOR thallium flux, duplicate; 68% of 1,200 active; CHO-KCNQ2 cells, FluxOR thallium flux fluorescence; AID 2287, 2010; shares compounds with KCNQ2 enhance; potentiation, less the hit threshold, % at 10 µM;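 active = fluorescence ratio rising 3 SD or more over the vehicle control mean in both replicates, plus primary screen hit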;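 also: peak minus minimum thallium fluorescence divided by baseline after K/Tl stimulus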
# Kir2-1 sel: mouse Kir2.1 channel activation off-target, confirmation, selectivity assay for KCNQ2 potentiator project, cell-based, HEK293, FluxOR thallium flux. shares compounds with KCNQ2 enhance. HEK293 Kir2.1, FluxOR thallium flux fluorescence. activity over 3SD threshold, % at 10 µM. AID 2345, 2010. 2% of 1,200 active;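 active = fluorescence ratio rise of at least 3 SD above the vehicle-control mean, seen in both replicates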
# KCNQ2 W236L pot: potentiators of retigabine-insensitive KCNQ2 W236L, mechanism study for KCNQ2 potentiator project, cell-based, rat KCNQ2 W236L, CHO, automated patch clamp; current increase over 3SD of negative controls (%), hits give high values, % at 25 µM; 10% of 940 active; automated patch clamp current; shares compounds with KCNQ2 enhance;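 active = current increase at least 3 SD of the untreated controls above them in both duplicate recordings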
# A number is an active result; – = inactive; · = no result shown.
SMILES,KCNQ2 inh,KCNQ2 enhance,Kir21 conf inh,HEK293 ctr,others
O=C(Cn1c2c(c(-c3ccccc3)cc1=O)CCCC2)N1CCCCCC1,–,8.4,–,–,CHO-K1 ctr=34;KCNQ1 sel pot=19;KCNQ2 pot conf=12;Kir2-1 sel=–;KCNQ2 W236L pot=–
COc1ccc(-c2csc(NC(=O)c3ccc(C(C)(C)C)cc3)c2C(=O)O)cc1,–,6.5,–,–,CHO-K1 ctr=–;KCNQ1 sel pot=–;KCNQ2 pot conf=–;Kir2-1 sel=–
CN(C)S(=O)(=O)c1ccc(N2CCCC2)c(C(=O)NNC(=O)COc2ccccc2Cl)c1,–,·,·,·,
CC(C)c1nc2sc3c(=O)[nH]c(=S)[nH]c3c2c2c1CCCC2,–,8.97,–,132.5%,CHO-K1 ctr=–;KCNQ1 sel pot=–;KCNQ2 pot conf=–;Kir2-1 sel=–
Cc1cc(C)cc(OCC(=O)OCC(=O)N(CC(C)C)c2c(N)n(Cc3ccccc3)c(=O)[nH]c2=O)c1,–,–,·,·,
O=C(Cn1cnc([N+](=O)[O-])c1)c1ccc(F)cc1,–,–,·,·,
O=C1CNC(=S)N1Cc1cccc(Cl)c1,–,–,·,·,
COc1coc(C(O)CN)cc1=O (stereo not given),–,–,·,·,
COC(=O)c1ccc(Cn2nc([N+](=O)[O-])c(Br)c2C)cc1,–,–,·,·,
Cc1cc(C)c(NC(=O)CC(C)(C)C)c(Cl)c1,–,25,–,–,CHO-K1 ctr=–;KCNQ1 sel pot=–;KCNQ2 pot conf=73;Kir2-1 sel=–;KCNQ2 W236L pot=–
O=C(CSc1nc(-c2ccco2)cc(C(F)(F)F)n1)N1CCSCC1,–,12,–,–,CHO-K1 ctr=–;KCNQ1 sel pot=68;KCNQ2 pot conf=34;Kir2-1 sel=–;KCNQ2 W236L pot=–
CC(NC(=O)Nc1ccc(Cl)cc1)c1ccccc1 (stereo not given),–,·,·,·,
CC(C)(C)n1nnnc1C(c1cccs1)N(Cc1ccccc1)Cc1cccnc1 (stereo not given),–,·,·,·,
Cc1cc(-c2ccc(C(C)C)c(S(=O)(=O)N3CCN(c4ccccc4)CC3)c2)on1,–,·,·,·,
CC1=NN(C(=O)c2ccc(Cl)cc2)C(O)(c2ccccc2)C1 (stereo not given),–,20.3,–,–,CHO-K1 ctr=–;KCNQ1 sel pot=–;KCNQ2 pot conf=–;Kir2-1 sel=–;KCNQ2 W236L pot=–
O=C(NC(=S)N1CCN(c2ccc(Cl)cc2[N+](=O)[O-])CC1)c1cccs1,–,5.5,–,151%,CHO-K1 ctr=53;KCNQ1 sel pot=24;KCNQ2 pot conf=8.6;Kir2-1 sel=–;KCNQ2 W236L pot=–
CCCc1cc(C(=O)NC(C)C2CCCO2)cs1 (stereo not given),–,·,·,·,
CC(NS(=O)(=O)c1ccccc1)C1CC2CCC1C2 (stereo not given),–,–,·,·,
Cc1cc(CNC(=O)c2cccc(OC3CCN(S(=O)(=O)N(C)C)CC3)c2)on1,–,–,·,·,
CC(C)C1CCN(C(=O)C2CCC(=O)N(CCc3ccc(Cl)cc3)C2)CC1 (stereo not given),–,·,·,·,
O=C(CN1C(=O)NC2(CCCC2)C1=O)Nc1ccc(C(F)(F)F)cc1,–,–,·,·,
CC(=O)NNc1nc(-c2ccccc2)c2cc(Br)ccc2n1,–,·,·,·,
COc1ccccc1NC(=O)C(C)NC(c1ccccc1)c1ccccc1 (stereo not given),–,–,·,·,
CNc1ccc(Br)cc(C(=O)/C=C/c2cc(OC)ccc2OC)c1=O,–,·,·,·,
COC(=O)C1=C(C)C(c2ccc(OC)cc2OC)NC(=O)N1 (stereo not given),–,·,·,·,
SMILES,KCNQ2 inh,KCNQ2 enhance,Kir21 conf inh,HEK293 ctr,others
O=S(=O)(NCCc1ccccn1)c1ccc(F)c(F)c1,–,6.06,–,–,CHO-K1 ctr=3.1;KCNQ1 sel pot=–;KCNQ2 pot conf=–;Kir2-1 sel=–;KCNQ2 W236L pot=–
COc1ccccc1-c1nnc(Nc2nc3c(OC)cccc3s2)o1,–,·,·,·,
C/C(=N\NC(=O)c1cc2ccccc2cc1O)c1cccs1,–,7.7,–,–,CHO-K1 ctr=102;KCNQ1 sel pot=–;KCNQ2 pot conf=–;Kir2-1 sel=–
CC1CCCCN1C(=O)CSc1nc(-c2ccccc2)cc(=O)[nH]1 (stereo not given),–,–,·,·,
CCOCCCNC(=O)c1oc2ccc3c(c2c1C)C(O)CC(C)(C)O3 (stereo not given),–,–,·,·,
COc1ccc(-c2nnc(-c3ccc(F)cc3)o2)cc1,–,–,·,·,
CC(NC(=O)NC1CCCCC1)c1ccc2c(c1)OCO2 (stereo not given),–,21,–,–,CHO-K1 ctr=12;KCNQ1 sel pot=–;KCNQ2 pot conf=62;Kir2-1 sel=–;KCNQ2 W236L pot=–
O=C(NNC(=S)NC(=O)c1ccc(Br)cc1)c1cccc([N+](=O)[O-])c1,–,7.6,–,–,CHO-K1 ctr=–;KCNQ1 sel pot=–;KCNQ2 pot conf=–;Kir2-1 sel=–
Cc1ccc(C)c(N2CCN(C(=O)Cn3cccc3)CC2)c1,–,–,·,·,
CN1CCC(N(C)S(=O)(=O)c2ccc(NC(=O)COc3ccc(F)cc3Cl)cc2)CC1,–,·,·,·,
COCc1ccc(CN2CCCC(C(=O)Nc3ccccc3-c3ccc(OC)cc3)C2)o1 (stereo not given),–,–,·,·,
CCC1CN(C)C2Cc3c([nH]c4ccccc34)C(=O)CC1C2C(=O)OC (stereo not given),–,·,·,·,
COC(=O)C1=C(C)N=C2SCCC(=O)N2C1c1ccc(OC(=O)c2ccco2)cc1 (stereo not given),–,·,52.5%,–,
O=c1c(Cc2ccccc2)c(O)ccn1CCc1cnc[nH]1,–,·,·,·,
Cc1nonc1OCCNC(=O)C12CC3CC(CC(C3)C1)C2,–,13.2,–,73.5%,CHO-K1 ctr=74.2;KCNQ1 sel pot=–;KCNQ2 pot conf=–;Kir2-1 sel=–
COc1cccc(CC(NC(C)=O)C(=O)NC2CCN(S(=O)(=O)c3ccc(NC(C)=O)cc3)CC2)c1 (stereo not given),–,·,·,·,
COC(=O)c1cccc(N(CC(=O)NC2CCCC2)C(=O)CCC(=O)Nc2cc(C)on2)c1,–,–,·,·,
CCCCCCOc1ccc(/C(C)=N/NC2=NCCN2)cc1[N+](=O)[O-],–,–,·,·,
COc1ccc(N2CC(C(=O)Nc3nc4ccc(S(C)(=O)=O)cc4s3)CC2=O)cc1 (stereo not given),–,·,·,·,
OC(CNCCc1ccccc1)c1ccccc1 (stereo not given),–,–,44.5%,–,
O=C(Nc1scc(-c2ccc(Br)cc2)c1C(=O)O)c1ccccc1F,–,5.31,–,186.5%,CHO-K1 ctr=–;KCNQ1 sel pot=–;KCNQ2 pot conf=34.0;Kir2-1 sel=–;KCNQ2 W236L pot=–
Cc1cccc(NC(=S)NCc2ccc3c(c2)OCO3)c1,–,–,·,·,
COC(CNC(=O)c1ccc2c(c1)nc(C)n2-c1cccc(C)c1)OC,–,·,·,·,
O=C(NCc1ccco1)c1ccc(C(F)(F)F)cc1,–,–,·,·,
N#Cc1ncc(Cc2ccccc2)nc1C#N,–,·,·,·,
Nc1nc(SCC(=O)Nc2ccccc2Sc2ccc(Cl)cc2)n[nH]1,–,6.2,–,–,CHO-K1 ctr=23;KCNQ1 sel pot=–;KCNQ2 pot conf=9.1;Kir2-1 sel=–;KCNQ2 W236L pot=–
CCn1nc(NC(=O)C(C)(C)C)c2cc3cccc(C)c3nc21,–,8.5,–,–,CHO-K1 ctr=20;KCNQ1 sel pot=3.4;KCNQ2 pot conf=–;Kir2-1 sel=–;KCNQ2 W236L pot=–
